Values joined by “and” are separate entries in the source; they are usually repeats but may differ in a detail not shown here. Equal entries are not always repeated. For some assays here: Potency and affinity values are given separately. Active and inactive are the calls of the source.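 How the source made its calls, unless noted: active means compounds whose cell count with miR-34 switched on is under 0.7 times the count with it off; inactive means the rest.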

The nature of assay [1]: blockers of polyQ-driven CASP3 activation – cell-based (AID 1583). The settings on record: polyglutamine-induced caspase-3 activation, cell assay; stronger effect = higher value;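 tested at 10 µM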.
Assay [2] in a line: yeast 75Q aggregation reduction – 75Q-TubU reporter (AID 1593). The settings on record: Yeast 75Q polyglutamine aggregation reporter.
Assay [3] can be described thus: restoration of touch response, mutant HTT neurons – whole organism, C. elegans mechanosensory neurons, N-terminal huntingtin (AID 1599). Conditions: C. elegans polyQ-huntingtin mechanosensory neurons, stronger effect = higher value.
Assay [4] in a line: blockers of cytochrome c efflux from mitochondria – biochemical, purified mitochondria (AID 1603).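 Further: mouse liver mitochondria challenged with calcium chloride; signal normalized to the plate average as 100%.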 The settings on record: stronger effect = lower value.
A short description of assay [5]: polyglutamine aggregate formation blockers (AID 1604). The settings on record: polyglutamine-induced protein aggregation inhibition assay; stronger effect = higher value; tested at 2.5 µM.
Assay [6] in a line: glutamate transport activators, MN-1 cells, MN-1 cell line (AID 1612).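 Further: tested at 1 µM final; 0% = mean of DMSO vehicle wells on each plate; positive means more glutamate uptake than control and negative means less.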 The settings on record: MN-1 motor neuron cells, stronger effect = higher value.
Assay [7] can be described thus: GFP-Q80 aggregate reduction, neuronal-like cells, cell-based, NGF-treated PC12, GFPQ80 (AID 1614).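 Further: lower means fewer inclusions and 0 means no inclusions at all.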 Conditions: PC12 NGF-treated GFP-polyQ80 inclusion reduction.
A short description of assay [8]: 75Q-TubH aggregate inhibition, S. cerevisiae, yeast (AID 1616). Conditions: S. cerevisiae 75Q-TubH polyglutamine aggregation suppression; stronger effect = higher value.
The nature of assay [9]: P. berghei load reduction in hepatocytes – cell-based, HepG2, luciferase luminescence, HepG2 viability, primary screen (AID 624349; in the data active means parasite load remaining mostly below about 12%, no sharp cut-off; inactive means mostly above about 10%;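 further: 100% = mean of DMSO negative control wells on the same plate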). Conditions: P. berghei liver stage in HepG2, luciferase luminescence, concentration not given here; parasite load remaining: stronger effect = lower value; viability: measured here: HepG2 viability without parasites.
Assay [10] concerns the target 6-phosphogluconate dehydrogenase, decarboxylating (Homo sapiens) (UniProt P52209). Briefly: inhibition of human phosphogluconate dehydrogenase – biochemical, recombinant enzyme, NADPH absorbance, primary screen (AID 1159550;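 active means at least 20% inhibition of 6-phosphogluconate dehydrogenase activity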). Conditions: recombinant 6PGD, NADPH absorbance 341 nm; at 10 µM; stronger effect = higher value.
Assay [11] in a line: EMT-state selective cytotoxicity in co-culture – imaging, PC-3E GFP, TEM4-18 mCherry, primary screen (AID 1345086;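 active means compounds killing one labelled cell type while sparing the other, by normalised counts and ratio limits, not self-fluorescent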;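 on all read-outs here: cells exposed to compound for 72 h before imaging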;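 on red/green cell ratio (normalised): normalised mesenchymal count divided by normalised epithelial count so high means epithelial killing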). The settings on record: PC-3E GFP / TEM4-18 mCherry co-culture, imaging cell counts, at 1 µM; for red/green cell ratio (normalised): actives lie on both sides, counts scaled to control wells, 1 = unselective.
Assay [12] can be described thus: viability loss with induced miR-34 in A549 – imaging, A549 dox-inducible miR-34, nuclei and caspase counts, primary screen (AID 1347080). The settings on record: A549 miR-34 inducible, Hoechst nuclei count, 48 h.
A short description of assay [13]: MELAS cybrid and Rieske KO viability enhancers – cell-based, MELAS cybrids, Rieske KO mouse fibroblasts, CellTiter-Glo, primary screen (AID 1508586;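 active means mean z-score across replicates of 1.96 or higher in either the MELAS or the Rieske mutant cell line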;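 further: z relative to plate mean and SD of compound and empty wells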). Conditions: low glucose.
Assay [14] concerns the target Mitogen-activated protein kinase 7 (Homo sapiens) (UniProt Q13164). Briefly: Gal4-ERK5 driven luciferase induction – cell-based, HTS, primary screen (AID 1508626;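 active means luciferase signal above three times the same-plate solvent-only control wells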;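 further: luciferase driven by Gal4-ERK5 fusion binding five Gal4 sites before minimal TATA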). Conditions: HeLa Gal4-ERK5 transactivation, 18 h, at 5 µM, stronger effect = higher value.
The target in assay [15] is NAD(+) hydrolase SARM1 (Homo sapiens) (UniProt Q6SZW1). Briefly: blocking NAD cleavage by SARM1 SAM-TIR – cell lysate, NAD-Glo luminescence (AID 1508614;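 active means compound whose remaining NAD level is above about 45 nM, limit read from the data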). The settings on record: SAM-TIR HEK293T lysate NADase, at 1 µM, stronger effect = higher value.
NAD(+) hydrolase SARM1 (Homo sapiens), sequence (Q6SZW1 whole entry, looked up): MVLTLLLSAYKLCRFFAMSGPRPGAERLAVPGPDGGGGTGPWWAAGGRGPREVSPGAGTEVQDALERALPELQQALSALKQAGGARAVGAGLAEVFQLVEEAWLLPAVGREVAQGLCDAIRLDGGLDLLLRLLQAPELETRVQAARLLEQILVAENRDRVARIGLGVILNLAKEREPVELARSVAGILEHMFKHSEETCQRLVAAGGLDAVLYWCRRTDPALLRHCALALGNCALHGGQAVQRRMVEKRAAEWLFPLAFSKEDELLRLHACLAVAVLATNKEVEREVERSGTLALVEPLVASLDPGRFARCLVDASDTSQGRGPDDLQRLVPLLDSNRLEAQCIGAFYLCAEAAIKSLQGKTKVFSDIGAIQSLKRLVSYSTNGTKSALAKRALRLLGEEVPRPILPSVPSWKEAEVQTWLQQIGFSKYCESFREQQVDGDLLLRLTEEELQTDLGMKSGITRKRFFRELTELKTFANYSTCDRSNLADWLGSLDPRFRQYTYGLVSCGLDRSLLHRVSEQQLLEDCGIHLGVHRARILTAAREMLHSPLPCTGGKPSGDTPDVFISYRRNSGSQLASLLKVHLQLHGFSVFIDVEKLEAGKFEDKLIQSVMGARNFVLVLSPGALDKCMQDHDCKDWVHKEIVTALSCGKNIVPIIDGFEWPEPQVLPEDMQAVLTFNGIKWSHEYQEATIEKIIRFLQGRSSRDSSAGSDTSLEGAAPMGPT
The nature of assay [16]: compounds altering circadian rhythm period length – cell-based, LOPAC library, luminescence reporter (AID 2774; call rule not given here;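 further: values are relative to mean of DMSO wells on each plate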). The settings on record: circadian reporter cells, at 7 µM, actives lie on both sides.
In assay [17] the test system is Hepatitis C virus NS3 helicase. Nature of the assay: blockers of NS3h binding to ssDNA – biochemical, fluorescence polarization, LOPAC1280 library, primary screen (AID 687035; in the data active means inhibition above about 37%). The settings on record: Purified HCV NS3 helicase, Cy5-dT15 ssDNA binding fluorescence polarization; stronger effect = higher value; concentration not given here. Background: In fluorescence polarisation assays a small probe gives low polarisation when free and higher when bound to something large.

Assay [18] can be described thus: blockers of cellular phospholipid synthesis – cell-based, LOPAC library, screen 4, primary screen (AID 1347384; call rule not given here). The settings on record: animal cells, phospholipid biosynthesis inhibition screen; at 10 µM.
Assay [19] is described as follows: galactose survival enhancers in mitochondrial complex I cybrids – cell-based, galactose medium, ATP luminescence, primary screen (AID 1645843;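 active means z-score of at least 1.8 in each of two replicates, scored against plate mean and spread of sample wells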;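 further: positive z means more ATP and so rescue of galactose-driven cybrid death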). Conditions: complex I mutant cybrid cells, 72 h, stronger effect = higher value.
[20] abbreviates: measured here: epithelial PC-3E GFP cell survival.
Where [21] appears, read: measured here: mesenchymal TEM4-18 mCherry cell survival.
The mark [22] stands for this setting: stronger effect = lower value, cell number ratio, induced over uninduced.
Where [23] appears, read: measured here: relative caspase fold change +Dox/-Dox.
Where [24] appears, read: measured here: total cells with miR-34 induction, stronger effect = lower value.
Where [25] appears, read: measured here: total cells without miR-34 induction.
Where [26] appears, read: MELAS cybrid survival, CellTiter-Glo 48 h, stronger effect = higher value.
Setting [27] is: Rieske KO mouse fibroblast survival, CellTiter-Glo 72 h.

Mitogen-activated protein kinase 7 (Homo sapiens), sequence (Q13164 whole entry, looked up, the tested form may be a part): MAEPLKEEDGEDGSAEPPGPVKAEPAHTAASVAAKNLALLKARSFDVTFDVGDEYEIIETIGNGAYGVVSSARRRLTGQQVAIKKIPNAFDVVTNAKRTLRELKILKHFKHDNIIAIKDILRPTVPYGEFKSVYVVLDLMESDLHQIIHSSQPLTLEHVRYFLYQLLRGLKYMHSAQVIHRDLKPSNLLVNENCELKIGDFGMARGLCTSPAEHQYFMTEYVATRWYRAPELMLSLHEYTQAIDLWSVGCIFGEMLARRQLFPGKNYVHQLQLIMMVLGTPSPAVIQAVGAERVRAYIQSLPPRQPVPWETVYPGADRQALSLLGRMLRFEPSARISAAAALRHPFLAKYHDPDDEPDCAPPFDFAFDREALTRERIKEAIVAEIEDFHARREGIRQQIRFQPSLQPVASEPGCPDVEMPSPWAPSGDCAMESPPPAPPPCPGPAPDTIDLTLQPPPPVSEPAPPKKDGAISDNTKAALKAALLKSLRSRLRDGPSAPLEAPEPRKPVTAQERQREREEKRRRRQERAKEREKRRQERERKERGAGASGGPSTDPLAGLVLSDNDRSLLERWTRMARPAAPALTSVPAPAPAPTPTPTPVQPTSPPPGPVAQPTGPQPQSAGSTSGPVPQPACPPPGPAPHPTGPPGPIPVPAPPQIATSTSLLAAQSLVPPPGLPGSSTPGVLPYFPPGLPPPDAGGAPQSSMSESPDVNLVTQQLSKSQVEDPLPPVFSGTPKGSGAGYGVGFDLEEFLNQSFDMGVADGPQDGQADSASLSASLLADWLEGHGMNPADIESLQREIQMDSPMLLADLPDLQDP
6-phosphogluconate dehydrogenase, decarboxylating (Homo sapiens), sequence (P52209 whole entry, looked up): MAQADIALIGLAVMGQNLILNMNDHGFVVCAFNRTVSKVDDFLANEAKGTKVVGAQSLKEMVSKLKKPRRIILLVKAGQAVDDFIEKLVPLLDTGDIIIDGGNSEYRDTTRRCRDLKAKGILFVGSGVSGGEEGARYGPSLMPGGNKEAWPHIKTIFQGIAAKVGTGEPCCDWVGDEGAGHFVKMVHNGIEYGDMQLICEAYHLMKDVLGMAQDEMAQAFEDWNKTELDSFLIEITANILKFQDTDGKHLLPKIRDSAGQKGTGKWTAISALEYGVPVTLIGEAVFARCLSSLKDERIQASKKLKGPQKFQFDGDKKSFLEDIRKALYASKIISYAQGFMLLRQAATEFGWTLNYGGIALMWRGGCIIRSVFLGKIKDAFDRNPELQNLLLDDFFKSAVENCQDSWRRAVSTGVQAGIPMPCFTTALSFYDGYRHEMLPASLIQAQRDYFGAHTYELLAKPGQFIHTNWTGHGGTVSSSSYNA

Consider `c1coc(CNc2ncnc3nc[nH]c23)c1`, for which the inhibition in assay [1] is 6.38%; in assay [10] it was 6.86% (inactive). The score in assay [2] was 1.14. In [3], this molecule displayed a rescue above control of 19.9. Besides, in assay [4], the cytochrome c release ratio is 1.1. This molecule also came in with an inhibition of aggregation in [5] of 68.2%. The glutamate uptake change in assay [6] is -3.65%. In assay [7], this molecule returned an inclusion score of 2. Further, in assay [8], the aggregation suppression score was found to be 0.807. The parasite load remaining in [9] was 122% (inactive) and 193% (inactive). The viability in assay [9] was 98% and 74%. Also, the red/green cell ratio (normalised) in assay [11] was 1.01 (inactive). The normalised cell number amounted to 1.05 in [11] (setting [20]) and 1.07 in [11] (setting [21]). For the same molecule, the fold change in assay [12] (setting [22]) was 1.04 (inactive) and 1.1 (inactive); in [12] (setting [23]), 0.935 and 0.585. The cell count was 8620 and 8070 in [12] (setting [24]); 8250 and 7310 in assay [12] (setting [25]). Further, the z-score is -0.185 (inactive) and -0.0285 (inactive) in assay [13] (setting [26]); -0.0997 and -0.188 in assay [13] (setting [27]). For the same molecule, the luciferase signal in assay [14] was 84 AU (inactive).

As to `CC[C@H]1OC(=O)[C@H](C)[C@@H](O[C@H]2C[C@@](C)(OC)[C@@H](O)[C@H](C)O2)[C@H](C)[C@@H](O[C@@H]2O[C@H](C)C[C@H](N(C)C)[C@H]2O)[C@](C)(O)C[C@@H](C)/C(=N\OCOCCOC)[C@H](C)[C@@H](O)[C@]1(C)O`, the inhibition in assay [1] was 1.74%; in assay [10] it was 16.8% (inactive). This molecule also registered a score in assay [2] of 0.81. Moreover, the rescue above control in assay [3] came to 1.9. Also, the cytochrome c release ratio in [4] amounted to 0.93. Also, in assay [5], the inhibition of aggregation turned out to be 60.6%. In assay [6], the glutamate uptake change turned out to be 2.1%. The molecule also had an inclusion score in assay [7] of 2. The molecule further showed an aggregation suppression score in assay [8] of 0.306. In addition, in assay [9], the parasite load remaining was 160% (inactive) and 51.6% (inactive). For the same molecule, in [9], the viability is 87.6% and 99.8%. For the same molecule, the red/green cell ratio (normalised) in [11] was 1 (inactive). Besides, the normalised cell number in [11] (setting [20]) and in assay [11] (setting [21]) was 1.13 each time. Moreover, the fold change in [12] (setting [22]) is 0.869 (inactive); in assay [12] (setting [23]), 4.54. In addition, the cell count in [12] (setting [24]) was determined as 10400; in assay [12] (setting [25]), 12000. For the same molecule, the z-score in assay [13] (setting [26]) was -0.323 (inactive); in assay [13] (setting [27]) it was -0.397. In addition, the remaining NAD in [15] is 10 nM (inactive). The luciferase signal in assay [14] was 84 AU (inactive).

As for `CN(C)CCN(Cc1cccs1)c1ccccn1`, the inhibition in assay [1] was 23.7%; in assay [17], -1% (inactive); in assay [10], 15.9% (inactive). The same molecule displayed a score in assay [2] of 1.21. Further, the rescue above control in assay [3] was -13.2. In addition, the cytochrome c release ratio in assay [4] stood at 0.66. The same molecule registered an inhibition of aggregation in assay [5] of 81.4%. In addition, the glutamate uptake change in assay [6] is -6.5%. Besides, the inclusion score in assay [7] amounted to 2. The aggregation suppression score in assay [8] is 1.19. Besides, in assay [16], the period change is 0.21 h (inactive). Further, the red/green cell ratio (normalised) in assay [11] was 1.12 (inactive). The normalised cell number in assay [11] (setting [20]) is 1.1; in [11] (setting [21]), 1.22. In addition, the fold change in assay [12] (setting [22]) was 1.16 (inactive) and 0.855 (inactive) and 0.861 (inactive); in assay [12] (setting [23]) it was 0.908 and 1.23 and 2.97. In addition, the cell count in assay [12] (setting [24]) was 11200 and 8440 and 11600; in assay [12] (setting [25]), 9630 and 9870 and 13500. Further, the molecule was classed as inactive in assay [18]. The z-score in assay [13] (setting [26]) is 0.365 (inactive); in assay [13] (setting [27]), -0.164; in assay [19] it was 0.215 (inactive). For the same molecule, in [15], the remaining NAD was 10 nM (inactive). Also, in assay [14], the luciferase signal was 36 AU (inactive).

As for `NC[C@H]1O[C@H](O[C@H]2[C@H](O)[C@@H](O[C@H]3O[C@H](CO)[C@@H](O)[C@H](N)[C@H]3O)[C@H](N)C[C@@H]2N)[C@H](N)C[C@@H]1O`, the parasite load remaining in [9] was 155% (inactive) and 39.4% (inactive) and 27.1% (inactive). The viability in [9] was 107% and 98% and 71.5%. In addition, in assay [10], the inhibition is -0.0775% (inactive). Also, in assay [11], the red/green cell ratio (normalised) is 1.17 (inactive). The normalised cell number is 0.88 in assay [11] (setting [20]) and 1.03 in [11] (setting [21]). In addition, the fold change in assay [12] (setting [22]) is 0.865 (inactive) and 0.994 (inactive) and 0.887 (inactive); in assay [12] (setting [23]) it was 1.22 and 2.22 and 1.69. The cell count was 8760 and 12000 and 9090 in [12] (setting [24]); 10100 and 12100 and 10300 in assay [12] (setting [25]). The z-score was 0.333 (inactive) and -0.0714 (inactive) in [13] (setting [26]); 0.434 and -0.898 in assay [13] (setting [27]); 0.605 (inactive) in [19]. The remaining NAD in [15] was 22 nM (inactive). For the same molecule, the luciferase signal in [14] was 84 AU (inactive).

`COc1cc(/C=C/C(=O)O)ccc1O`: in assay [9], the parasite load remaining is 186% (inactive) and the viability came out at 69.3%. The inhibition in assay [10] was 3.09% (inactive). Besides, the red/green cell ratio (normalised) in [11] is 1.05 (inactive). Also, the normalised cell number in assay [11] (setting [20]) is 1. The molecule further gave a normalised cell number in assay [11] (setting [21]) of 1.05. Besides, the luciferase signal in assay [14] is 48 AU (inactive).

As a reminder, the inhibition is the change of the read-out against control, counted positive when it falls. As a reminder, the viability is a read-out of living cells in per cent, often relative to untreated cells.

The values above are taken from PubChem BioAssay.
